Measured values published in PubChem BioAssay (NCATS).
Records with an inconclusive call do not appear. Activity calls are given as the source filed them. Unless noted, the call rests on the fitted dose curve; in most records, active means well fitted curve in the direction sought with a large enough effect; inconclusive means small, poorly fitted or top-dose-only effect, or another doubt; inactive means no such curve, though single readings can be large; an effect the other way counts as inactive or inconclusive.

What was measured:
[1] = P-glycoprotein substrates identified in KB-8-5-11 adenocarcinoma cell line, qHTS therapeutic library screen (AID 1346987); further: nearly all actives have a fitted effect of over 65% in size; further: potency means the concentration at half of the fitted maximal effect
In short: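 Compounds are pinned in dose-response onto KB-8-5-11 cells (500 cells/well, colchicine-free medium) and left 72 h at 37 degree C. CellTiter-Glo luminescence then yields AC50 values.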

[2] = Natriuretic polypeptide receptor (hNpr1) antagonism - Pilot counterscreen GloSensor control cell line (AID 1347045; calls by dose curve; further: series mostly up to about 38 µM)
In short: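 Control counterscreen: luciferase cGMP-biosensor HEK293 cells (no Npr1) received compound for 30 min at room temperature after GloSensor substrate loading. Luminescence was measured before and 20 min after soluble guanylyl cyclase activation by 50 uM nitroprusside.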

[3] = biological target: Atrial natriuretic peptide receptor 1 (Homo sapiens) (UniProt P16066); experiment: Natriuretic polypeptide receptor (hNpr1) antagonism - Pilot screen (AID 1347049; calls by dose curve;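 further: HEK293 cells with hNpr1 and GloSensor cGMP luciferase stimulated by 0.1 nM hNppA; agonist-evoked cGMP luminescence read 20 min after hNppA addition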; further: potency means the concentration at half of the fitted maximal effect)
Chain of Atrial natriuretic peptide receptor 1 (Homo sapiens) (P16066 whole entry, looked up): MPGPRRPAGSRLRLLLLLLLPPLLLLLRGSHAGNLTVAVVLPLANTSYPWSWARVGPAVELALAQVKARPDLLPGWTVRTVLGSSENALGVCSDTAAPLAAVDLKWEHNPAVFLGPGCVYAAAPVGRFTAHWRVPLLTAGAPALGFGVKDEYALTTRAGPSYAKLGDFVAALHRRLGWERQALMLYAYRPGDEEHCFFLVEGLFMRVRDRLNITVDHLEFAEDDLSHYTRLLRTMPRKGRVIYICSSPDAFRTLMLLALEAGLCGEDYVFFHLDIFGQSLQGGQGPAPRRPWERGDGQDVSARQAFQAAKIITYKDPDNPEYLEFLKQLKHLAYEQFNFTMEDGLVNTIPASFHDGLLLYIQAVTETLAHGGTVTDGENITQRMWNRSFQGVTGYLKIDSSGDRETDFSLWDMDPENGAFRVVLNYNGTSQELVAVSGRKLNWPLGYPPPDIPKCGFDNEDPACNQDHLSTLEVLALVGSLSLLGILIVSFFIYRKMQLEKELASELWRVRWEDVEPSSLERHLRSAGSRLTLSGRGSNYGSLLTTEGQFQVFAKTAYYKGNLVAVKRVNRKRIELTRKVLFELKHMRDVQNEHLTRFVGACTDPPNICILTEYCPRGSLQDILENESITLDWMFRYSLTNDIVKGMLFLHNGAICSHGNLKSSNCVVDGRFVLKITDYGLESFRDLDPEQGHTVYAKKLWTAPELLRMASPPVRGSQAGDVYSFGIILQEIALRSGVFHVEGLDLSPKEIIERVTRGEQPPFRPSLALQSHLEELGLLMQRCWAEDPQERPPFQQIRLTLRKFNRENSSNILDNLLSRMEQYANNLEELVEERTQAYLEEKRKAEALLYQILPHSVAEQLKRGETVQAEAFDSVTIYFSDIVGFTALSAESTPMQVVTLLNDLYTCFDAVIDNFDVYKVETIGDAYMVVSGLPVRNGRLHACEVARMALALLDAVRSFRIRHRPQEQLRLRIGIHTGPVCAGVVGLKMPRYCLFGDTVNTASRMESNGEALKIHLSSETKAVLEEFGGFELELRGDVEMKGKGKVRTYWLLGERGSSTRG
In short: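 Cells expressing receptor plus cGMP biosensor are seeded and incubated overnight at 37C, then loaded with GloSensor reagent (2% final) at room temperature for 2 h. Library compounds go on for 30 min. A pre-read precedes agonist (hNppA, 0.1 nM final) and a 20-min readout.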

[4] = biological target: Atrial natriuretic peptide receptor 2 (Homo sapiens) (UniProt P20594); experiment: Natriuretic polypeptide receptor (hNpr2) antagonism - Pilot subtype selectivity assay (AID 1347050; calls by dose curve)
Chain of Atrial natriuretic peptide receptor 2 (Homo sapiens) (P20594 whole entry, looked up): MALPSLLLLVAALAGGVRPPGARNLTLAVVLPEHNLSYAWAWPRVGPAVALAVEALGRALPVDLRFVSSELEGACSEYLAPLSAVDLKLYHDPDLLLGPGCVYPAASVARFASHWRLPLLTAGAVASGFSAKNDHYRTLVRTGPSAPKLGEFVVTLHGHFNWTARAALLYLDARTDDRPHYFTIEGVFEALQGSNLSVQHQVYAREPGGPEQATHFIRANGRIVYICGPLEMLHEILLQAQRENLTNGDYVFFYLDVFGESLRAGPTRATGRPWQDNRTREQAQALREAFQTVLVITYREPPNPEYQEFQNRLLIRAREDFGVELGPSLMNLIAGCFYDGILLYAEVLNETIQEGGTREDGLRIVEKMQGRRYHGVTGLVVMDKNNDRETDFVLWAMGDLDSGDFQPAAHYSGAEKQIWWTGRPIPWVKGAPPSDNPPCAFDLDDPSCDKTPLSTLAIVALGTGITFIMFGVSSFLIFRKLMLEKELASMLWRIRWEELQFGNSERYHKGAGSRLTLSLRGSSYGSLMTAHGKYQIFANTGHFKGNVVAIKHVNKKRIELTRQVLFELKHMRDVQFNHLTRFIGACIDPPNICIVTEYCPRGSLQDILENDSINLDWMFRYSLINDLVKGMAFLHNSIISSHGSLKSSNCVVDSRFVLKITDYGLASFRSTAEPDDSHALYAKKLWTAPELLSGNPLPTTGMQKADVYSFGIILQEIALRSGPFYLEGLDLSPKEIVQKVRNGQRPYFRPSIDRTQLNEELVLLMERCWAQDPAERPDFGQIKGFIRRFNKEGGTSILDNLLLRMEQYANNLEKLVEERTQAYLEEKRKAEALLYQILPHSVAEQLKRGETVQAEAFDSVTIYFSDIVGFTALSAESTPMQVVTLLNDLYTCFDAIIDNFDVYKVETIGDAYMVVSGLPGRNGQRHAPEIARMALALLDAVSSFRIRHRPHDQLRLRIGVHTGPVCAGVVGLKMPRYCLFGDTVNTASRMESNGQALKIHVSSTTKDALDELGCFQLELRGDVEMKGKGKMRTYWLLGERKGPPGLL
In short: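 Read-out: GloSensor luminescence (CCD imager), baseline vs post-stimulation. HEK293 cells expressing hNpr2; compounds pre-incubated 30-50 min at ambient temperature; hNppC 1 nM final, 20 min.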

[5] = NS1 protein of Zika virus - qHTS assay to identify small molecule inhibitors in human HEK 293 cells (AID 1347053); further: series mostly up to about 46 µM; nearly all actives have a fitted effect of over 55% in size
In short: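 In this cell-based screen, HEK 293 cultures received compound for one hour before Zika MR766 at MOI = 0.5. NS1 was quantified 24 hours later by TR-FRET, normalized to virus-free wells and infected wells.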

[6] = biological target: Parathyroid hormone/parathyroid hormone-related peptide receptor (Homo sapiens) (UniProt Q03431); experiment: qHTS for PTHR1 Agonists: Optimization Screen against the NCGC LOPAC library (AID 1347079);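 further: GloSensor cAMP luminescence in HEK-293 GP2 cells expressing human PTHR1 with IBMX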
Chain of Parathyroid hormone/parathyroid hormone-related peptide receptor (Homo sapiens) (Q03431 whole entry, looked up): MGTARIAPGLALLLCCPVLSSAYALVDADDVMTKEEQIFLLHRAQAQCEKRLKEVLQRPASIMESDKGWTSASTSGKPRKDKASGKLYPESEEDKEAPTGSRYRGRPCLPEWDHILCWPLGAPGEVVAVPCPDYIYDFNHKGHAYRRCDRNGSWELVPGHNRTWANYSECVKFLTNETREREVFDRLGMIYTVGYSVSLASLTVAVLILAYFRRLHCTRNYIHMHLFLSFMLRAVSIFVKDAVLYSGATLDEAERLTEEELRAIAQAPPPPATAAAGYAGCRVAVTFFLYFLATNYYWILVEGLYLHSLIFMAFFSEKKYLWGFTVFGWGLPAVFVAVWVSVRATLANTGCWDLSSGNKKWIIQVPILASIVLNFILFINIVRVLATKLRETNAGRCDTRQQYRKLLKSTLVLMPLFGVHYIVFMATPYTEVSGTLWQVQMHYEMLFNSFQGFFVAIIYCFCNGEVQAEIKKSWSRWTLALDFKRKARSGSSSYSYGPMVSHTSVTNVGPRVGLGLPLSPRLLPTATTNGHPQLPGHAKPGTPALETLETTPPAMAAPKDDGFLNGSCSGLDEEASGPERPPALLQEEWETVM
In short: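 HEK-293 GP2 cells, PTHR1 + GloSensor cAMP; 3000 cells/well, o/n. Luciferin + IBMX 0.5mM each (stock), 1 hr 37C. Cpd titration, 1 hr 37C. Lum after 15 min RT. Ctrl M-PTH(1-15) top 10uM.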

[7] = qHTS of pediatric cancer cell lines to identify multiple opportunities for drug repurposing: Primary screen for TC32 cells (AID 1347089); further: nearly all actives have a fitted effect of over 60% in size
In short: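 qHTS, TC32, 48 h drug treatment, CellTiter-Glo luminescence as a proxy for metabolically active cells; primary top concentration 46 µM (MIPE 11-pt, NPC 8-pt); confirmatory 11-pt.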

[8] = qHTS of pediatric cancer cell lines to identify multiple opportunities for drug repurposing: Primary screen for DAOY cells (AID 1347090); further: nearly all actives have a fitted effect of over 55% in size; further: potency means the concentration at half of the fitted maximal effect
In short: (§1)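 Eight- or eleven-point concentration series, 48 h treatment at 37 degrees C in growth media; readout CellTiter-Glo luminescence. Potency and efficacy were taken from the concentration-response curves.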

[9] = qHTS of pediatric cancer cell lines to identify multiple opportunities for drug repurposing: Primary screen for SJ-GBM2 cells (AID 1347091); further: potency means the concentration at half of the fitted maximal effect
In short: as §1

[10] = qHTS of pediatric cancer cell lines to identify multiple opportunities for drug repurposing: Primary screen for A673 cells (AID 1347092); further: nearly all actives have a fitted effect of over 45% in size; further: potency means the concentration at half of the fitted maximal effect
In short: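 Luminescence from CellTiter-Glo, taken after 15 min at room temperature, served as the proxy for metabolically active cells following 48 h treatment. Both potency and efficacy were taken from curves fitted to the titration data.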

[11] = qHTS of pediatric cancer cell lines to identify multiple opportunities for drug repurposing: Primary screen for SK-N-MC cells (AID 1347093); further: potency means the concentration at half of the fitted maximal effect
In short: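 Metabolically active cells were quantified by ATP-dependent luminescence (CellTiter-Glo, 15 min at room temperature) following 48 h treatment. Cells had been plated at 500-1,000 per well and settled for 5 h beforehand.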

[12] = qHTS of pediatric cancer cell lines to identify multiple opportunities for drug repurposing: Primary screen for BT-37 cells (AID 1347094); further: potency means the concentration at half of the fitted maximal effect
In short: (§2)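 Following a 5-hour attachment period, cells at 500-1,000/well received compounds and were cultured for 48 hours. CellTiter-Glo was added and luminescence read to estimate viable, metabolically active cells.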

[13] = qHTS of pediatric cancer cell lines to identify multiple opportunities for drug repurposing: Primary screen for NB-EBc1 cells (AID 1347095); further: potency means the concentration at half of the fitted maximal effect
In short: as §2

[14] = qHTS of pediatric cancer cell lines to identify multiple opportunities for drug repurposing: Primary screen for U-2 OS cells (AID 1347096); further: nearly all actives have a fitted effect of over 50% in size
In short: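 Cells (500-1,000/well) in growth media were settled 5 h at 37 degrees C, then given compounds for 48 h. Viability was read as CellTiter-Glo luminescence. Primary runs used MIPE at 11 points (0.78 nM-46 µM) and NPC at 8 points (0.59 nM-46 µM); follow-ups used 11 points.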

[15] = qHTS of pediatric cancer cell lines to identify multiple opportunities for drug repurposing: Primary screen for Saos-2 cells (AID 1347097); further: nearly all actives have a fitted effect of over 40% in size
In short: as §2

[16] = qHTS of pediatric cancer cell lines to identify multiple opportunities for drug repurposing: Primary screen for SK-N-SH cells (AID 1347098); further: nearly all actives have a fitted effect of over 65% in size; further: potency means the concentration at half of the fitted maximal effect
In short: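 Cells (500-1,000/well) rested 5 h, then received compounds for 48 h; metabolically active cells were measured by CellTiter-Glo luminescence. Final concentrations spanned up to 46 µM (MIPE, 11-point) or 0.59 nM-46 µM (NPC, 8-point) in primary screens, 11-point in follow-ups.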

[17] = qHTS of pediatric cancer cell lines to identify multiple opportunities for drug repurposing: Primary screen for NB1643 cells (AID 1347099); further: nearly all actives have a fitted effect of over 50% in size; further: potency means the concentration at half of the fitted maximal effect
In short: as §2

[18] = biological target: T1, Tyrosine-protein phosphatase non-receptor type substrate 1 (Homo sapiens) + Leukocyte surface antigen CD47 (Homo sapiens) (UniProt P78324+Q08722); experiment: CD47-SIRPalpha protein protein interaction - LANCE assay qHTS validation (AID 1347057; active means well fitted curve in the direction sought with a large enough effect in the signal ratio, with a control signal flat, not every such curve was filed as active; the % refers to the signal ratio; further: series mostly up to about 38 µM)
T1 sequence (P78324 whole entry, looked up, the tested form may be a part): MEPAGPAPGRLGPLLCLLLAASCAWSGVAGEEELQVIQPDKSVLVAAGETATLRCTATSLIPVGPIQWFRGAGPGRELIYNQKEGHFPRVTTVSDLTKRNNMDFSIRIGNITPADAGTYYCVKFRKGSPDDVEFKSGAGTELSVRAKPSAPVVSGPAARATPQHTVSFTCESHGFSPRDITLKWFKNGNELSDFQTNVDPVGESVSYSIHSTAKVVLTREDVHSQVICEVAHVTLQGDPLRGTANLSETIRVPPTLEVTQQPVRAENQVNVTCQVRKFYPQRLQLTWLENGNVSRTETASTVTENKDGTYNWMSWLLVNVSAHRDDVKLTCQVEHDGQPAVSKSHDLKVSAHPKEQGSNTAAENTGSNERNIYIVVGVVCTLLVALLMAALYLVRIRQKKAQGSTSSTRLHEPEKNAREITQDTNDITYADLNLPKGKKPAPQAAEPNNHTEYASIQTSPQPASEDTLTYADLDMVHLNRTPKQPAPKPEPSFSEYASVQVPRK
T1 sequence (Q08722 whole entry, looked up, the tested form may be a part): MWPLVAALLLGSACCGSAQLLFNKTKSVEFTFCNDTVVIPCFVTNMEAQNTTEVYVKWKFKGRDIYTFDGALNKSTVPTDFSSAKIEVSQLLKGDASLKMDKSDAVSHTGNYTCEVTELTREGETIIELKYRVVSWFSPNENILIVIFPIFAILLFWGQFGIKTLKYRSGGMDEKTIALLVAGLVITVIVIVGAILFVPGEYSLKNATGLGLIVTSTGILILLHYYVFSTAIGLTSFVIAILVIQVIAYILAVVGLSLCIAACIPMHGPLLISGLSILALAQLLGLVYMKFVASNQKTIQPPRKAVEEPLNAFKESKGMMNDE
In short: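 Inhibition of soluble CD47/SIRPalpha ectodomain association by titrated compounds, measured as 665/615 nm time-resolved FRET ratio after sequential 30 min room-temperature incubations.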

[19] = biological target: T1, Tyrosine-protein phosphatase non-receptor type substrate 1 (Homo sapiens) + Leukocyte surface antigen CD47 (Homo sapiens); experiment: CD47-SIRPalpha protein protein interaction - HTRF assay qHTS validation (AID 1347058; active means well fitted curve in the direction sought with a large enough effect in the signal ratio, not every such curve was filed as active; the % refers to the signal ratio; further: series mostly up to about 38 µM)
In short: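 Soluble extracellular domains (6His-CD47, Avi-tag-biotinylated SIRPalpha) in PBS pH 7.4 with 0.05% IGEPAL CA-630. Compounds were preincubated 30 min at RT with CD47 and anti-His-Eu, then SIRPalpha and SAV-XL665 were added. TR-FRET 665/615 ratio.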

[20] = biological target: T1, Tyrosine-protein phosphatase non-receptor type substrate 1 (Homo sapiens) + Leukocyte surface antigen CD47 (Homo sapiens); experiment: CD47-SIRPalpha protein protein interaction - Alpha assay qHTS validation (AID 1347059);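 further: bead proximity luminescence from CD47 binding SIRPalpha after compound preincubation with SIRPalpha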; further: potency means the concentration at half of the fitted maximal effect
In short: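 In PBS (pH 7.4) with 0.05% IGEPAL CA-630, compound is preincubated with biotin-Avi-SIRPalpha ectodomain before His-CD47 ectodomain and affinity beads are added. Light-protected room-temperature incubations; AlphaScreen readout.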

Measured: Potency

Nc1ccn([C@@H]2O[C@H](CO)[C@@H](O)C2O)c(=O)n1 (stereo partly drawn)
not listed: [18] | [19] | [20]
inactive: all other assays above

O=C(CCc1ccc(O)cc1)c1c(O)cc(O)cc1O
active: [8] 0.118 µM | [11] 0.118 µM
not listed: [2] | [9] | [10] | [12] | [13] | [17]
inactive: all other assays above

O=c1c(O)c(-c2ccc(O)cc2O)oc2cc(O)cc(O)c12
active: [20] 1.85 µM
not listed: [7] | [10] | [15] | [18] | [19]
inactive: all other assays above

C[C@@H](N)C1CCC(C(=O)Nc2ccncc2)CC1 (stereo partly drawn)
active: [9] 7.43 µM
not listed: [2] | [3] | [10] | [11] | [15] | [16]
inactive: all other assays above

Cc1cccc(-c2[nH]ncc2-c2ccc3ncccc3n2)n1
not listed: [2] | [3] | [4] | [6] | [12]
inactive: all other assays above

CC1(C)C(=O)N(CCN2CCC(C(=O)c3ccc(F)cc3)CC2)c2ccccc21
active: [11] 10.5 µM
not listed: [8] | [16] | [17] | [19]
inactive: all other assays above

O=C(c1ccccc1)c1ccc2n1CCC2C(=O)O (stereo not drawn)
not listed: [8] | [10] | [11] | [16]
inactive: all other assays above

Cc1cc(O)c2c(c1)C(=O)c1cc(O)cc(O)c1C2=O
active: [3] 23.9 µM
not listed: [2] | [4] | [8] | [11] | [13] | [17] | [19]
inactive: all other assays above

CN(C)C(=O)[C@H](O)[C@H](Cc1ccccc1)NC(=O)c1cc2cc(Cl)ccc2[nH]1
inactive: [1] | [5] | [18] | [19] | [20] | [12] | [14]
active: [8] 7.43 µM | [9] 4.69 µM | [11] 1.18 µM | [13] 3.32 µM

O=C1c2ccccc2-c2n[nH]c3cccc1c23
active: [1] 18.4 µM | [10] 1.87 µM | [11] 2.64 µM | [12] 3.43 µM | [13] 1.05 µM | [16] 5.41 µM | [17] 2.96 µM
not listed: [3] | [8] | [15] | [18] | [19]
inactive: all other assays above

O=C1NC(=O)C(c2ccccc2[N+](=O)[O-])=C1Nc1ccc(O)c(Cl)c1
active: [11] 0.118 µM
not listed: [9] | [10] | [16] | [17] | [19]
inactive: all other assays above

O=c1ccc2ccc(O)c(O)c2o1
active: [8] 7.43 µM | [10] 5.9 µM
not listed: [11] | [13] | [16] | [17] | [19]
inactive: all other assays above

Nc1nc(OCc2ccccc2)c2[nH]cnc2n1
active: [10] 18.7 µM | [13] 18.7 µM
not listed: [7] | [9] | [11] | [12] | [15] | [16] | [17]
inactive: all other assays above

COc1ccccc1N1CCN(CCN(C(=O)C2CCCCC2)c2ccccn2)CC1
active: [13] 6.62 µM
not listed: [7] | [8] | [17]
inactive: all other assays above

CNC[C@H](O)c1ccc(O)c(O)c1
not listed: [10] | [13] | [17]
inactive: all other assays above
